The record followed here is ChEMBL document CHEMBL3433997, “St. Jude Leishmania screening dataset” (2016).

Usually inhibition stands for the relative decrease from the control value, in per cent.

Common to all, as to type: functional
In test [1] the target is Solute carrier family 2, facilitated glucose transporter member 1 (Homo sapiens) (UniProt P11166). Put plainly: ST_JUDE_LEISH: Cytotoxicity at 2uM final concentration against transgenic Leishmania Mexicana promastigotes LmGLUT1 that are glucose transport deficient and complemented with the human glucose transporter GLUT1. Activity is measured by DNA content using SYBR green in vitro.
Sequence of Solute carrier family 2, facilitated glucose transporter member 1 (Homo sapiens) (P11166 whole entry): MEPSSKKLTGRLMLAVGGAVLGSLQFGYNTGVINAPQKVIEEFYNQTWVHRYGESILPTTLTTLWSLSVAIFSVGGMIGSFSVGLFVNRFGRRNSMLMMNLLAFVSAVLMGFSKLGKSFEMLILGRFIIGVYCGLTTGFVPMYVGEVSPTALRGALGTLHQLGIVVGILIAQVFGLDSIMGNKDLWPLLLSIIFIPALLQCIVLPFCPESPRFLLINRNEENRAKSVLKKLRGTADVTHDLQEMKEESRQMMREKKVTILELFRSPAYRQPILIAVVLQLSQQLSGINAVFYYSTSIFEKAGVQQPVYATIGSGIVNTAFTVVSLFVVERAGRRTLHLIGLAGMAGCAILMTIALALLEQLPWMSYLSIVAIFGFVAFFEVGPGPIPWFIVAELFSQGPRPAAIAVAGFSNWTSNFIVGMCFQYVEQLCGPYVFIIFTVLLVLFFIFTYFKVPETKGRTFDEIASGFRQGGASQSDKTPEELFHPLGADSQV

The target in test [2] is Hexose transporter 1 (Plasmodium falciparum) (UniProt O97467). Put plainly: ST_JUDE_LEISH: Cytotoxicity at 2uM final concentration against transgenic Leishmania Mexicana promastigotes LmPfHT that are glucose transport deficient and complemented with the Plasmodium falciparum hexose transporter. Activity is measured by DNA content using SYBR green in vitro.
Test [3] has as its target Glucose transporter (Leishmania mexicana) (UniProt O61059). Put plainly: ST_JUDE_LEISH: Cytotoxicity at 2uM final concentration against transgenic Leishmania Mexicana promastigotes LmGT2 that are glucose transport deficient and complemented with the L. Mexicana glucose transporter 2. Activity is measured by DNA content using SYBR green in vitro.

`O=C(/C=C/c1ccc(Cl)c(Cl)c1)NCCCCCN1CCC(NC(=O)Nc2ccc(Oc3ccccc3)cc2)C1` (stereo unspecified): the inhibition in test [1] amounted to 2.36%; in test [2] it was 1.54%; in test [3] it was 0.16%.

Take `Cc1nc(C)c(-c2ccc(Oc3ccc(Cl)c(Cl)c3)cc2)c(O)c1Br`: the inhibition in test [1] amounted to 0.19%; in test [2], 0.11%; in test [3], 0.06%.

For `CCOc1ccc2[nH]c(-c3ccccc3)cc(=NN=Cc3ccncc3)c2c1`, the inhibition is 1.66% in test [1], 4.54% in test [2] and -0.25% in test [3].

Take `Cc1ccc2c(=NN=Cc3cccc(Cl)c3)cc(C)[nH]c2c1`: the inhibition in test [1] came to 0.92%; in test [2] it was 0.93%; in test [3], 1.04%.

On to `Cc1ccc(Cc2c(C)nc3nc(N)nc(N)c3c2C)cc1`, for which the inhibition was 69.9% in test [1], 73.4% in test [2] and 54.4% in test [3].

`O=C(NCc1cccc(C(F)(F)F)c1)c1ccc(CNC(=O)c2ccc(O)c(-c3ccc(Cl)c(Cl)c3)c2)cc1`: the inhibition is 5.02% in test [1], 2.57% in test [2] and 3.47% in test [3].

As for `Cc1ccc(C)c(NC(=O)Nc2ccc(C)c(-c3ccc(C(=O)Nc4ccncc4)cc3)c2)c1`, the inhibition in test [1] stood at 6.08%; in test [2] it was 3.66%; in test [3], 2.82%.

Turning to `COc1ccc(Cn2c(N3CCN(S(=O)(=O)c4ccc(OC)cc4)CC3)nc3c2c(=O)n(CC2CC2)c(=O)n3CC2CC2)cc1`, the values for the inhibition in test [1], in test [2] and in test [3] were 0.89%, -0.86% and -1.39%, respectively.

On to `Cc1cc(N[C@@H](CC(C)C)C(=O)NCCOc2ccccc2)nc(Nc2ccccc2)n1`, for which the inhibition came out at 6.84% in test [1], 2.42% in test [2] and 1.29% in test [3].

Consider `Fc1ccc(-c2oc(C3CCN(CCc4ccc(-c5noc(=S)[nH]5)cc4)CC3)nc2COCC(F)(F)F)cc1`, for which the inhibition in test [1] turned out to be 8.65%; in test [2], 7.22%; in test [3], 8.14%.

`CCCCCCCN(Cc1ccc(OC(C)(C)C(=O)OCC)cc1)C(=O)Cc1ccc(F)cc1F`: the results for the inhibition in test [1], in test [2] and in test [3] were 2.17%, 1.8% and 2.23%, respectively.

Turning to `O=C1c2ccc([N+](=O)[O-])cc2C(=O)N1c1ccc2[nH]ncc2c1`, the inhibition worked out at 2.79% in test [1], 1.54% in test [2] and 0.95% in test [3].
